{"source": "PubChem BioAssay (NCI)", "key": {"[1]": {"assay": "NCI Yeast Anticancer Drug Screen. Data for the rad52 strain (AID 147);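 also: 0% = growth of vehicle-treated control cultures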", "conditions": "S. cerevisiae rad52 mutant growth inhibition, active compounds read high", "method_in_brief": "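The repair-mutant yeast strain was incubated with compounds, then growth was read and inhibition derived relative to vehicle.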"}, "[2]": {"assay": "NCI Yeast Anticancer Drug Screen. Data for the wt1 strain (AID 149);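 also: 0% = growth of vehicle-treated wt1 cultures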", "conditions": "S. cerevisiae wt1 strain (SPY 50644) growth inhibition, active compounds read high", "method_in_brief": "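wt1 yeast, compound-treated; % growth inhibition vs vehicle control.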"}, "[3]": {"assay": "NCI Yeast Anticancer Drug Screen. Data for the rad50EPP+ strain (AID 151);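 also: 0% = growth of vehicle-treated control cultures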", "conditions": "S. cerevisiae rad50 mutant strain, active compounds read high", "method_in_brief": "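Vehicle-normalised growth inhibition; rad50EPP+ yeast strain, altered in DNA damage repair, compound-treated.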"}, "[4]": {"assay": "NCI Yeast Anticancer Drug Screen. Data for the rad50 strain (AID 155);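 also: 0% = growth of vehicle-only cultures of the same strain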", "conditions": "S. cerevisiae rad50 strain growth inhibition, active compounds read high", "method_in_brief": "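Genetically altered yeast (DNA repair pathway); compound treatment; growth inhibition vs vehicle ctrl.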"}, "[5]": {"assay": "NCI Yeast Anticancer Drug Screen. Data for the mec2-1 strain (AID 157)", "conditions": "S. cerevisiae mec2-1 strain, active compounds read high", "method_in_brief": "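Mutant yeast (mec2-1) grown with compound; growth inhibition relative to vehicle control reported.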"}, "[6]": {"assay": "NCI Yeast Anticancer Drug Screen. Data for the rad14 strain (AID 159);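 also: 0% = growth of vehicle-treated control cultures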", "conditions": "S. cerevisiae rad14 strain growth inhibition, active compounds read high", "method_in_brief": "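Test compounds were applied to a repair-deficient yeast strain. Its growth was then compared with that of cultures given vehicle alone, and inhibition was expressed relative to those controls.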"}, "[7]": {"assay": "NCI Yeast Anticancer Drug Screen. Data for the sgs1 mgt1 strain (AID 161);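 also: 0% = growth of cultures given vehicle only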", "conditions": "S. cerevisiae sgs1 mgt1 strain, active compounds read high", "method_in_brief": "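Yeast cells carrying a defined DNA-repair defect were exposed to test compounds. Growth inhibition was measured relative to vehicle-treated controls.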"}, "[8]": {"assay": "NCI Yeast Anticancer Drug Screen. Data for the CLN2oe strain (AID 163);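 also: 0% = growth of vehicle-only control cultures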", "conditions": "S. cerevisiae CLN2oe strain, active compounds read high", "method_in_brief": "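Compounds are applied to yeast harbouring a defined cell-cycle control change; reduced growth compared with vehicle-treated controls gives the value.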"}, "[9]": {"assay": "NCI Yeast Anticancer Drug Screen. Data for the bub3 strain (AID 167)", "conditions": "S. cerevisiae bub3 mutant strain, active compounds read high", "method_in_brief": "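Yeast carrying a defined mutation is treated with each compound, and growth is compared with that of vehicle-exposed cells to give inhibition.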"}, "[10]": {"assay": "NCI Yeast Anticancer Drug Screen. Data for the wt2 strain (AID 169);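 also: 0% = growth of vehicle-treated yeast cultures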", "conditions": "S. cerevisiae wt2 strain growth inhibition, active compounds read high", "method_in_brief": "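Against vehicle-treated controls, the growth of yeast exposed to each compound was compared, and the inhibition was recorded.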"}, "[11]": {"assay": "NCI Yeast Anticancer Drug Screen. Data for the mlh1 strain (AID 171);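 also: 0% = growth of vehicle-treated control cultures of the same strain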", "conditions": "S. cerevisiae mlh1 strain growth inhibition, active compounds read high", "method_in_brief": "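Measured: yeast growth. Reference: vehicle-treated controls. Organism: strain with a defined alteration affecting DNA damage repair or cell cycle control, treated with compound.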"}, "[12]": {"assay": "NCI Yeast Anticancer Drug Screen. Data for the mlh1 rad18 strain (AID 175)", "conditions": "S. cerevisiae mlh1 rad18 strain growth inhibition, active compounds read high", "method_in_brief": "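Genetically defined yeast (DNA repair-deficient) exposed to compounds; growth inhibition determined relative to vehicle.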"}, "[13]": {"assay": "NCI Yeast Anticancer Drug Screen. Data for the rad18 strain (AID 177)", "conditions": "S. cerevisiae rad18 mutant growth inhibition, active compounds read high", "method_in_brief": "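Vehicle-treated cultures served as the baseline for scoring compound-induced growth inhibition in DNA-repair-mutant yeast.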"}, "[14]": {"conditions": "at 5.0 µM (retest, dose inferred, filed as 0.5)"}, "[15]": {"conditions": "at 50.0 µM (retest, dose inferred, filed as 5.0)"}}, "note": "About 79,000 compounds went through this panel and 15% of them were active in at least one assay; those are over-represented in the sample as a whole. Values without a mark were called inactive. Activity calls are given as the source filed them. Rule as the data show it: active = growth inhibition above about 70%; inactive = the rest.", "data": [{"smiles": "Cc1ccc(S(=O)(=O)N/N=C/C2(c3ccccc3)c3ccccc3-c3ccccc32)cc1", "values": [{"measurement": "growth inhibition", "setting": "[1]; at 1.2 µM", "result": 41, "unit": "%"}, {"measurement": "growth inhibition", "setting": "[1]; at 3.7 µM", "result": 45, "unit": "%"}, {"measurement": "growth inhibition", "setting": "[1]; at 11.0 µM", "result": "79% (active)"}, {"measurement": "growth inhibition", "setting": "[1]; at 33.0 µM", "result": "93% (active)"}, {"measurement": "growth inhibition", "setting": "[1]; at 100.0 µM", "result": "86% (active)"}, {"measurement": "growth inhibition", "setting": "[2]; at 1.2 µM", "result": 25, "unit": "%"}, {"measurement": "growth inhibition", "setting": "[2]; at 3.7 µM", "result": 13, "unit": "%"}, {"measurement": "growth inhibition", "setting": "[2]; at 11.0 µM", "result": 34, "unit": "%"}, {"measurement": "growth inhibition", "setting": "[2]; at 33.0 µM", "result": "87% (active)"}, {"measurement": "growth inhibition", "setting": "[2]; at 100.0 µM", "result": "83% (active)"}, {"measurement": "growth inhibition", "setting": "[3]; at 1.2 µM", "result": 11, "unit": "%"}, {"measurement": "growth inhibition", "setting": "[3]; at 3.7 µM", "result": 2, "unit": "%"}, {"measurement": "growth inhibition", "setting": "[3]; at 11.0 µM", "result": 17, "unit": "%"}, {"measurement": "growth inhibition", "setting": "[3]; at 33.0 µM", "result": -8, "unit": "%"}, {"measurement": "growth inhibition", "setting": "[3]; at 100.0 µM", "result": -37, "unit": "%"}, {"measurement": "growth inhibition", "setting": "[4]; at 1.2 µM", "result": 4, "unit": "%"}, {"measurement": "growth inhibition", "setting": "[4]; at 3.7 µM", "result": 36, "unit": "%"}, {"measurement": "growth inhibition", "setting": "[4]; [14]", "result": 38, "unit": "%"}, {"measurement": "growth inhibition", "setting": "[4]; at 11.0 µM", "result": "82% (active)"}, {"measurement": "growth inhibition", "setting": "[4]; at 33.0 µM", "result": "90% (active)"}, {"measurement": "growth inhibition", "setting": "[4]; [15]", "result": "92% (active)"}, {"measurement": "growth inhibition", "setting": "[4]; at 50.0 µM", "result": 29.5, "unit": "%"}, {"measurement": "growth inhibition", "setting": "[4]; at 100.0 µM", "result": "77% (active)"}, {"measurement": "growth inhibition", "setting": "[5]; at 1.2 µM", "result": 25, "unit": "%"}, {"measurement": "growth inhibition", "setting": "[5]; at 3.7 µM", "result": 15, "unit": "%"}, {"measurement": "growth inhibition", "setting": "[5]; [14]", "result": 22, "unit": "%"}, {"measurement": "growth inhibition", "setting": "[5]; at 11.0 µM", "result": 27, "unit": "%"}, {"measurement": "growth inhibition", "setting": "[5]; at 33.0 µM", "result": "78% (active)"}, {"measurement": "growth inhibition", "setting": "[5]; [15]", "result": "93% (active)"}, {"measurement": "growth inhibition", "setting": "[5]; at 50.0 µM", "result": 7.7, "unit": "%"}, {"measurement": "growth inhibition", "setting": "[5]; at 100.0 µM", "result": "84% (active)"}, {"measurement": "growth inhibition", "setting": "[6]; at 1.2 µM", "result": 9, "unit": "%"}, {"measurement": "growth inhibition", "setting": "[6]; at 3.7 µM", "result": 9, "unit": "%"}, {"measurement": "growth inhibition", "setting": "[6]; at 11.0 µM", "result": 45, "unit": "%"}, {"measurement": "growth inhibition", "setting": "[6]; at 33.0 µM", "result": "86% (active)"}, {"measurement": "growth inhibition", "setting": "[6]; at 100.0 µM", "result": "86% (active)"}, {"measurement": "growth inhibition", "setting": "[7]; [14]", "result": 31, "unit": "%"}, {"measurement": "growth inhibition", "setting": "[7]; [15]", "result": "93% (active)"}, {"measurement": "growth inhibition", "setting": "[7]; at 50.0 µM", "result": 33.8, "unit": "%"}, {"measurement": "growth inhibition", "setting": "[8]; at 1.2 µM", "result": 37, "unit": "%"}, {"measurement": "growth inhibition", "setting": "[8]; at 3.7 µM", "result": 38, "unit": "%"}, {"measurement": "growth inhibition", "setting": "[8]; at 11.0 µM", "result": "80% (active)"}, {"measurement": "growth inhibition", "setting": "[8]; at 33.0 µM", "result": "91% (active)"}, {"measurement": "growth inhibition", "setting": "[8]; at 100.0 µM", "result": "76% (active)"}, {"measurement": "growth inhibition", "setting": "[9]; at 1.2 µM", "result": 19, "unit": "%"}, {"measurement": "growth inhibition", "setting": "[9]; at 3.7 µM", "result": 9, "unit": "%"}, {"measurement": "growth inhibition", "setting": "[9]; [14]", "result": 20, "unit": "%"}, {"measurement": "growth inhibition", "setting": "[9]; at 11.0 µM", "result": 54, "unit": "%"}, {"measurement": "growth inhibition", "setting": "[9]; at 33.0 µM", "result": "88% (active)"}, {"measurement": "growth inhibition", "setting": "[9]; [15]", "result": "90% (active)"}, {"measurement": "growth inhibition", "setting": "[9]; at 50.0 µM", "result": 29.1, "unit": "%"}, {"measurement": "growth inhibition", "setting": "[9]; at 100.0 µM", "result": 62, "unit": "%"}, {"measurement": "growth inhibition", "setting": "[10]; at 1.2 µM", "result": -8, "unit": "%"}, {"measurement": "growth inhibition", "setting": "[10]; at 3.7 µM", "result": 18, "unit": "%"}, {"measurement": "growth inhibition", "setting": "[10]; at 11.0 µM", "result": "76% (active)"}, {"measurement": "growth inhibition", "setting": "[10]; at 33.0 µM", "result": "91% (active)"}, {"measurement": "growth inhibition", "setting": "[10]; at 100.0 µM", "result": "80% (active)"}, {"measurement": "growth inhibition", "setting": "[11]; at 1.2 µM", "result": 21, "unit": "%"}, {"measurement": "growth inhibition", "setting": "[11]; at 3.7 µM", "result": 7, "unit": "%"}, {"measurement": "growth inhibition", "setting": "[11]; at 11.0 µM", "result": 30, "unit": "%"}, {"measurement": "growth inhibition", "setting": "[11]; at 33.0 µM", "result": 61, "unit": "%"}, {"measurement": "growth inhibition", "setting": "[11]; at 100.0 µM", "result": "71% (active)"}, {"measurement": "growth inhibition", "setting": "[12]; [14]", "result": "79% (active)"}, {"measurement": "growth inhibition", "setting": "[12]; [15]", "result": "91% (active)"}, {"measurement": "growth inhibition", "setting": "[12]; at 50.0 µM", "result": "70.5% (active)"}, {"measurement": "growth inhibition", "setting": "[13]; at 1.2 µM", "result": 50, "unit": "%"}, {"measurement": "growth inhibition", "setting": "[13]; at 3.7 µM", "result": 52, "unit": "%"}, {"measurement": "growth inhibition", "setting": "[13]; at 11.0 µM", "result": "80% (active)"}, {"measurement": "growth inhibition", "setting": "[13]; at 33.0 µM", "result": "91% (active)"}, {"measurement": "growth inhibition", "setting": "[13]; at 100.0 µM", "result": "89% (active)"}]}]}
